The text below walks through data of PubChem BioAssay AID1347426 (Functional Genomics Laboratory (NCATS/FGL), 2020).

The campaign covered roughly 31,000 sequences. About 1,400 (4.5%) were called active. The full list was thinned out, with actives kept by preference. Unmarked numbers belong to inactive results.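 Rule for the calls: active = median seed-adjusted z-score above 1 or below -1; inactive = the rest.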

This experiment is described as follows: Novel Modifiers of Survival Motor Neuron (SMN) Protein: Gene Identification via Genome-wide siRNA Screen.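 Note: luminescence tracks full-length SMN protein made from the SMN2 reporter.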 Particulars: HEK293T SMN2-luciferase reporter, siRNA knockdown, 72 h; actives lie on both sides. The method, boiled down: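 Luciferase signal, proportional to full-length SMN made from an SMN2 cDNA reporter in stable HEK293T cells, was read 72 h after siRNA reverse transfection. Values were expressed as MAD scores after non-targeting-control normalization and log10 conversion; seed analysis flagged off-targets.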
Take AGAUCAACCCAGAUAACUATT against INCENP: the median seed-adjusted z-score was -0.339.
Then CGACAAUAUUCCUUGAUGATT against CTGLF1, with 0.0231; and CCGUAAACUUCAUAACAUUTT against DYRK1A, with -1.3 (active).
The figure for UAAUGACCCUAUCUAUAAATT against UGT2B17 is -0.0203.
The figure for CGGUCUCACCUGCACCAAATT against SSPO is 0.397.
Turning to GUAAGGCAAAGACUCCCUATT against ZNF673, the median seed-adjusted z-score is 0.419.
The figure for GCAAGACCGAAGUAAACUATT against GPX4 is -1.18 (active); for GUAUCAGAAUGAGAGUUCUTT against ACP2 it is -0.00569.
Then CCAUCUACCAGCUAAUCAATT against PIK3C2G, with 0.0251.
The figure for GGUCCGCUACUACCACCAATT against FUT4 is -0.24; for CGACACCGGAUAAACCAAATT against HES1 it is -0.262.
As to GAAUGCGAUUCACACCUUUTT against CAT, the median seed-adjusted z-score is 0.
On to GCUCAUAGGUAAGAAUUGUTT against NUBP1, for which the median seed-adjusted z-score is -0.0975.
The figure for GAGACUAUAUCUACAUGAATT against SLITRK3 is -0.564; for GGACAGAGGGCAACUAUAATT against KCNV2 it is -1.13 (active); for CUGUUUAACUGUGAGAUCATT against ANP32E it is -0.0648.
Then GCAGUGACCUUCAAAGUGATT against PTPRN2, with -0.104.
Then GAGUCGAGAAGAUAAUGGATT against RABGEF1, with 0.278.
As for UGAAGACCCAGAGAUGUAATT against PTN, the median seed-adjusted z-score is -0.174.
For the sequence GCUGGGUAGUUUGACUGAATT against TRIM61, the median seed-adjusted z-score was 0.0116.
Then GAGUGGAAGUGUACCAACATT against HCFC1, with 1.47 (active).
For the sequence GAAAGGCUUUGACCAAUCUTT against ZNF319, the median seed-adjusted z-score was 0.256.
Turning to CACUGAUUUUGGAUGCUCUTT against HES1, the median seed-adjusted z-score is -0.262.
Then CAGAUGUGGUGAUGCGUGATT against DMBX1, with -0.207; and GCCCUUUACAUACUCUUCATT against IL23R, with 0.512; and CUCUCAGACAAGCUACUGATT against CCL27, with 0.
Then CCAGGUCACGAGUCAAGUATT against KTI12, with 0.0814; and CAACUUUCAGAUCAGUGAATT against ARD1A, with -1.05 (active).
As to GAAUGAUAUUGUCCAUCGATT against CDKL5, the median seed-adjusted z-score is -0.256.
The figure for CCACGCUCAUCAUCUCCAATT against SLC4A2 is -0.539; for CCAUAGCCCAAAUCAAGGATT against SIK2 it is 0.055.
Regarding GAGUGUACCUGGAAUGUCUTT against ARNTL2, the median seed-adjusted z-score is 0.102.
Then CGACCCUCAGAAUGAUAAATT against ARPC3, with -0.237; and GGCCGUUUGUCAUUCCCUUTT against CBFA2T3, with -0.135; and GGAUGGGUCUCGCAAAAUATT against ZFYVE1, with -0.546.
On to CUGUGGGAGUUAUUGUCAATT against CDH13, for which the median seed-adjusted z-score was 0.
Then GCAGUUCACCCAUCCAGUATT against THY1, with -1.1 (active); and CCAUCUAGAGUAUCACGCATT against CYGB, with -0.34.
For GAGCCACACUUUCAAGUAATT against CRIP1, the median seed-adjusted z-score is -0.622.
Then CCGCGAUCAUAGACCUAGATT against FOXO4, with -0.0576; and GCUCCUCGUUUGUAGAAGATT against SLIT3, with -0.453; and AGUCCUCUAUCAACCUCUUTT against RXFP3, with -0.0651.
The figure for AGAGACCCAUGGGAACAAATT against SIGMAR1 is -1.4 (active).
With GGUACUCGGUGGAAACCAATT against CNKSR3, the median seed-adjusted z-score was 0.
The figure for GGUCCGGAAUGUGAACUUUTT against SERPINE2 is 0.0144; for CCAUCGUCAACAUACGGAATT against TRIT1 it is 0.794; for GCUCGGAUAUGCUCCAGGATT against TMPRSS5 it is 1.25 (active).
Then GGGACAUCCGAGAUCCUAATT against LAMB1, with 1.07 (active).
Then CCACUUUAAUAAACGUGCUTT against TIMM10, with 0.0738; and CCAUUAUCGCUGUCUUCUATT against CXCR7, with -0.511; and GAAGGACAUGUACAAGAAATT against ITPKA, with -0.136.
GGGAUUAUCUUGCUUCCAATT against LPCAT2: the median seed-adjusted z-score is 0.
The figure for AUACCUGAACAGUCCCUCATT against NOBOX is -0.426; for GCAAGACCACGCUCCUUUATT against ARL11 it is 1 (active); for CAGGUCAAGUGUUACCGAUTT against ZCCHC13 it is -0.297.
The figure for GAACAGUGUUUGUCAGCAUTT against ASAH2 is 0.615.
Then GAAUCAUAAUCGCUCCUUUTT against SPRR1A, with -0.0536; and GCAUGUUCCAGAUCUAUCATT against DRD5, with -0.18.
Turning to GGACUGAGCUUCUCAAUGUTT against FOLR1, the median seed-adjusted z-score was -1.31 (active).
The figure for GCCUAGGAGCGAGGACUUATT against DNAJC30 is 0.329; for GGAUCUCAGUCAAAGGCAUTT against CPZ it is -0.0748.
The figure for GGAGUUUGCGUUUGAGGUATT against PLCD1 is -0.0473.
GGUAUCACCUAUACAGAAATT against FKBP11: the median seed-adjusted z-score was -0.085.
The figure for GGAGGGAUAUGUUCCACGUTT against TP53BP2 is 0.157.
Then GCAUUGAGAUGUUCCACAATT against TUFM, with 1.07 (active); and CGGAAGGUGUAUGAACUGATT against ICAM1, with 0.345; and GGCUACAAAUGUUCAUCGATT against LRP6, with -0.116.
Take CUAAUAACAGGGUACAGUATT against ZNF238: the median seed-adjusted z-score is -0.491.
Then CGGUGAACGGGUUGGAGAATT against PAX9, with -1.16 (active); and GUUCUACCGUGGACAGCAATT against CLCN1, with 0.314.
The figure for AGCUCACCAGAGAAAUUUUTT against CHDH is 0.0241; for GGGUCAUCCGAGAUUCUCATT against DLG5 it is 0.467; for CUACUGGACUGAUCAAGCUTT against CTCFL it is -0.362.
Then CCAUGUCAGUCCUAGGAAATT against ATRIP, with 0.353; and CACUCGUUCCGGUUCCUUUTT against ZNF439, with -0.26; and CAAUGUUAGGAGUCAGUCATT against ACTL6A, with 1.11 (active).
As for CCAUCGGCAUCACCUUCUATT against SLC35C2, the median seed-adjusted z-score was -0.483.
Then GCAGCAAAGGAAACCUAAATT against KLRC3, with 0.833.
In the case of CCCAAGAAAUAUUAACAUUTT against AP3S1, the median seed-adjusted z-score is 0.787.
The figure for UAACAAAUCCUAUUAGAUUTT against CTBP2 is -0.241; for GGCAGUACAUGUACGAUGATT against AGXT2L2 it is -0.0495; for GGACAGCUACGUGAAGAUUTT against PAK6 it is -0.57.
As to AGCUGAUGUUCGAGCAGUATT against ACTL6B, the median seed-adjusted z-score was 0.0703.
Then GAGCGUACCAAGGAUCUAATT against HDLBP, with -1.18 (active); and GAGAUAACAUCAGUAGAAATT against FGF10, with 0; and GCAUCAACAGUAAUGAGAATT against KRT39, with 0.161.
For the sequence CCUUAUCGAUAUUAUGAGATT against CPEB2, the median seed-adjusted z-score was -0.00928.
The figure for GAUUGGACCUAACAAUGGATT against NEIL3 is 0.0736; for AAAUUAGAGUGAACAAGAATT against NFIC it is 0.72.
The figure for CGACUGAACAAACCCUAUATT against ERCC3 is 0.155; for GCAACACCGACGUAAAGAATT against ALOX5 it is -0.201.
On to GGUUCUGACAGACAAUGGATT against DPT, for which the median seed-adjusted z-score is 0.073.
For the sequence GGAUAUGCAUGCAAUCAAATT against ADAM23, the median seed-adjusted z-score was -0.0279.
Then GGACGACCACGGCUACAUUTT against CRYAA, with -1.03 (active).
The figure for GAACUAAUCAGGAAGCUUATT against DHX40 is -0.75; for CCCUGUACGUGUACAUCAUTT against MPG it is -0.0888; for CUCCCAUGAUGGCAUCUUATT against HSPB2 it is 0.247.
The figure for GGAGGCUCGUUUUCCCGUATT against EGR4 is 0.
Turning to GAUUCGCAGUUUAGAUGUUTT against PRKAA2, the median seed-adjusted z-score was -0.194.
Then CAAUCUAACUUUUCGGACATT against CLCA2, with 0.669; and AGUUCAUGCAAGAUCCAAUTT against BAT1, with -1.49 (active).
On to CGUAUAUAGAGUUCUCAGATT against PABPN1, for which the median seed-adjusted z-score was -0.757.
Consider CGAAGUUCACUAUCGAACATT against DNAH11, for which the median seed-adjusted z-score was 0.104.
The figure for CAACAAAAGUUUCAUGCUATT against STK35 is 0.519; for GGAACACCCGUUUAACAAATT against ASH2L it is -0.464.
Then CAUUCAAUCCGGACCAUUUTT against CYP2J2, with 0.00659; and UAGGGAAGCUGAAAGUGCATT against OXER1, with -0.471.
Then UAAGAACACCGUUACCCAATT against NLGN4X, with -0.1.
